Consider one molecule from PubChem BioAssay (EPA / NIEHS).

Molecules are shown by their SMILES. “And” between values parts separate entries of the source, which are not always exact repeats. Equal entries are not always repeated. Inconclusive results are not listed. A structure can be active in one record and inactive in another. The source made the active and inactive calls. How the source made its calls, unless noted: active means hit-call score of the fitted dose curve at least 0.9, where 1 is the maximum; inactive means score below 0.9.

Broadly, the AC50 is the midpoint of the concentration-response curve, whichever way the signal moves.

Assay [1] is described as follows: CCTE_Mundy_HCI_Cortical_NOG_NeuriteCount: CCTE's Neurite Outgrowth Assay in rat cortical cells for Neurite Count, Mundy Lab (AID 2284212).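 Further: cells fixed about two days after chemical exposure began.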 Put shortly: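 Rat cortical primary cells; compound added 2 h post-plating, 1/10 dilution of working solution. Anti-betaIII-tubulin/AF488 ICC; ArrayScan neurite count vs DMSO.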
A short description of assay [2]: CCTE_Mundy_HCI_Cortical_NOG_NeuriteLength: CCTE's Neurite Outgrowth Assay in rat cortical cells for Neurite Length, Mundy Lab (AID 2284213).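 Further: neurites imaged about 48 to 50 h after chemical exposure began.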 Put shortly: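 First, rat primary cortical cells were plated and, 2 h later, given test chemical as a 1/10 dilution. Finally, βIII-tubulin immunostaining enabled automated imaging of neurite length.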
Assay [3] in a line: CCTE_Mundy_HCI_Cortical_Synap_Neur_Matur_NeuriteLength: CCTE's Synaptogenesis and Neurite Maturation Assay in rat cortical cells for Neurite Length, Mundy Lab (AID 2284214). The procedure, abridged: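 Neurite length quantified by automated high-content imaging of MAP2, synaptophysin and Hoechst staining. Rat cortical cells received chemical from DIV 7 to DIV 12 […], glial growth arrested by AraC at DIV 5; DMSO baseline.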

A short description of assay [4]: CCTE_Mundy_HCI_Cortical_Synap_Neur_Matur_NeuriteSpotCountPerNeuron: CCTE's Synaptogenesis and Neurite Maturation Assay in rat cortical cells for Neurite Spot Count per Neuron Count, Mundy Lab (AID 2284215). Put shortly: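 Rat cortical primary cultures; AraC DIV 5 to arrest glia; dosing + media change DIV 7; fixed DIV 12. Anti-MAP2/anti-synaptophysin, Hoechst nuclei; HCI puncta count per neuron, positive fitting direction vs DMSO.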

The nature of assay [5]: CCTE_Mundy_HCI_Cortical_Synap_Neur_Matur_SynapseCount: CCTE's Synaptogenesis and Neurite Maturation Assay in rat cortical cells for Synapse Count, Mundy Lab (AID 2284218). Put shortly: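 High-content imaging of synaptophysin puncta per MAP2-positive neuron (Hoechst nuclei) in rat cortical cells exposed DIV 7–12 after glial arrest with AraC at DIV 5; decrease relative to DMSO scored.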

Assay [6] can be described thus: CCTE_Mundy_HCI_Cortical_Synap_Neur_Matur_NeuriteCount: CCTE's Synaptogenesis and Neurite Maturation Assay in rat cortical cells for Neurite Count, Mundy Lab (AID 2284222). Put shortly:
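Chemical exposure runs DIV 7–12 in rat cortical cultures, glia suppressed by AraC at DIV 5; measurement is at DIV 12. Imaging-derived neurite counts are fitted against DMSO baseline.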

Assay [7] is described as follows: UKN4_HCS_LUHMES_cell_viability: Viability Assessment in the University of Konstanz (UKN) Leist Lab Neurite Outgrowth Assay in human LUHMES cells (UKN4) (AID 2284232). The procedure, abridged: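 Viability was read by high-content imaging of calcein-AM/H-33342-stained cells after 24 h toxicant exposure, staining included. Cells: human LUHMES on day 2 of dopaminergic differentiation, dosed shortly after attachment; DMSO baseline, bidirectional curve fitting.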

Assay [8] is described as follows: UKN2_HCS_IMR90_cell_viability: Viability Assessment in the University of Konstanz (UKN) Leist Lab Neural Crest Cell Migration Assay in human induced IMR90 Pluripotent Stem Cells (UKN2) (AID 2284233).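 Further: viability of neural crest cells differentiated from IMR90 iPSC measured by calcein-AM fluorescence imaging; cells exposed to compound for 24 h after a 24 h migration phase.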 Put shortly:
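cMINC format, iPSC-derived neural crest (IMR90); 24 h migration (EGF/FGF, N2-S), then 24 h toxicant. Calcein-AM/H-33342 stain 30 min; fluorescence intensity by HCS; DMSO-normalised, bidirectional fitting.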

Assay [9] is described as follows: CCTE_Mundy_HCI_Cortical_NOG_NeuronCount: CCTE's Neurite Outgrowth Assay in rat cortical cells for Neuron Count, Mundy Lab (AID 2284236; active means hit-call score of the fitted dose curve at least 0.9, where 1 is the maximum;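 further: neurons counted by imaging betaIII-tubulin and Hoechst stained cortical cells; cells exposed to compound for about 48 hours before fixation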). The procedure, abridged: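 Read-out: neuron number by high-content imaging of betaIII-tubulin (Alexa Fluor-488) and Hoechst-labelled rat primary cortical cells.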
The nature of assay [10]: CCTE_Mundy_HCI_hNP1_Casp3_7: CCTE's Caspase-Glo 3/7 Assay in human neuroprogenitor cells for Apoptosis, Mundy Lab (AID 2284240). The procedure, abridged:
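Neuroepithelial-lineage stem cells from WA09 embryonic cells were treated with chemicals after 40–44 h of culture. Twenty-four hours later, caspase-3/7 activation was detected luminescently after a 30 min room-temperature reagent step, with DMSO as baseline.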

Assay [11] in a line: CCTE_Mundy_HCI_hNP1_CellTiter: CCTE's Cell Titer-Glo 2 Assay in human neuroprogenitor cells for Viability, Mundy Lab (AID 2284241; active means hit-call score of the fitted dose curve at least 0.9, where 1 is the maximum). Put shortly:
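Measures ATP content in human neural progenitors derived from WA09 embryonic cells. Read-out at 26.5 hours after dosing, with DMSO serving as the negative control and baseline.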
For orientation: ATP-based viability assays read luminescence as a measure of living cells.

The nature of assay [12]: CCTE_Mundy_HCI_Cortical_Synap_Neur_Matur_NeuronCount: CCTE's Synaptogenesis and Neurite Maturation Assay in rat cortical cells for Neuron Count, Mundy Lab (AID 2284242; active means hit-call score of the fitted dose curve at least 0.9, where 1 is the maximum;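 further: hits reduce neuron count versus DMSO baseline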). Put shortly:
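Neuron counts come from automated high-content imaging of Hoechst nuclei and MAP2/synaptophysin immunostaining at DIV 12, with loss of signal judged against DMSO. Cultures of rat cortical cells had glial growth arrested by AraC at DIV 5; chemical exposure began DIV 7.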

Read-out in assay [13]: Monokine induced gamma interferon (MIG), CXCL9 (gene 4283)
The assay can be described thus: BSK_KF3CT_MIG: BioMAP Diversity Plus: KF3CT Assay for Monokine induced gamma interferon (MIG) Biomarker Activity (AID 2284248). Conditions: primary human keratinocytes with fibroblasts. The procedure, abridged: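 KF3CT system: keratinocyte/fibroblast co-culture, 24 h post-dose, MIG by ELISA; activity vs DMSO, positive fitting direction.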

Read-out in assay [14]: Collagen I, COL1A1 (gene 1277)
The assay can be described thus: BSK_hDFCGF_CollagenI: BioMAP Diversity Plus: hDFCGF Assay for Collagen I Biomarker Activity (AID 2284250). The settings on record: primary human foreskin fibroblasts. The procedure, abridged:
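Collagen I quantified by ELISA 24 h after chemical dosing of human dermal fibroblast primary cells, with parallel SRB staining (0.1%, TCA-fixed, 560 nm) for overt cytotoxicity.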

Read-out in assay [15]: Interferon-inducible T-cell alpha chemoattractant (ITAC), CXCL11 (gene 6373)
The assay can be described thus: BSK_hDFCGF_ITAC: BioMAP Diversity Plus: hDFCGF Assay for Interferon-inducible T-cell alpha chemoattractant (ITAC) Biomarker Activity (AID 2284251). The settings on record: primary human foreskin fibroblasts. Put shortly:
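Chemical dosing of primary human foreskin fibroblast cultures preceded ELISA measurement of I-TAC at 24 h. Response was analysed in the positive direction using DMSO as baseline, while parallel SRB staining measured cytotoxicity.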

Read-out in assay [16]: Plasminogen activator inhibitor-1 (PAI1), SERPINE1 (gene 5054)
The assay can be described thus: BSK_KF3CT_PAI1: BioMAP Diversity Plus: KF3CT Assay for Plasminogen activator inhibitor-1 (PAI1) Biomarker Activity (AID 2284252). Conditions: primary human keratinocytes with fibroblasts. The procedure, abridged: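 PAI-1 levels quantified by ELISA after 24 h compound exposure of primary human skin keratinocytes co-cultured with fibroblasts. Activity is the gain relative to DMSO; cytotoxicity tracked in parallel cultures via SRB staining.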

Read-out in assay [17]: Interleukin-8 (IL8), CXCL8 (gene 3576)
The assay can be described thus: BSK_KF3CT_IL8: BioMAP Diversity Plus: KF3CT Assay for Interleukin-8 (IL8) Biomarker Activity (AID 2284254). Conditions: primary human keratinocytes with fibroblasts. Put shortly:
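Chemicals were added to co-cultured human keratinocytes and foreskin fibroblasts, incubated 24 h, then IL-8 was quantified by ELISA. Cytotoxicity was tracked by sulforhodamine B total-protein staining in parallel cultures.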

Read-out in assay [18]: Intercellular Adhesion Molecule 1 (ICAM1), ICAM1 (gene 3383)
The assay can be described thus: BSK_BE3C_ICAM1: BioMAP Diversity Plus: BE3C Assay for Intercellular Adhesion Molecule 1 (ICAM1) Biomarker Activity (AID 2284278).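 Further: cell-surface ICAM-1 protein level quantified by ELISA.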 Conditions: primary human bronchial epithelial cells. The procedure, abridged:
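ICAM-1 quantified by ELISA and fitted against DMSO baseline, 24 h post-dosing in BE3C cultures of primary human lung bronchial epithelial cells. Cytotoxicity checked in parallel cultures by total protein SRB staining.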

Read-out in assay [19]: Interferon-inducible T-cell alpha chemoattractant (ITAC), CXCL11 (gene 6373)
The assay can be described thus: BSK_BE3C_ITAC: BioMAP Diversity Plus: BE3C Assay for Interferon-inducible T-cell alpha chemoattractant (ITAC) Biomarker Activity (AID 2284279). The settings on record: primary human bronchial epithelial cells. The procedure, abridged: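 BE3C cells (human primary bronchial epithelium), 24 h compound exposure, I-TAC by ELISA, DMSO = negative control/baseline, positive fitting direction.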

Read-out in assay [20]: Interleukin-8 (IL8), CXCL8 (gene 3576)
The assay can be described thus: BSK_BE3C_IL8: BioMAP Diversity Plus: BE3C Assay for Interleukin-8 (IL8) Biomarker Activity (AID 2284280). The settings on record: primary human bronchial epithelial cells. The procedure, abridged:
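Measured at 24 h after treatment, IL-8 from human primary bronchial epithelial cells is determined by ELISA, and the response is modelled as increasing relative to DMSO negative control.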

Read-out in assay [21]: Epidermal growth factor receptor (EGFR), EGFR (gene 1956)
The assay can be described thus: BSK_BE3C_EGFR: BioMAP Diversity Plus: BE3C Assay for Epidermal growth factor receptor (EGFR) Biomarker Activity (AID 2284281). The settings on record: primary human bronchial epithelial cells. Put shortly: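 Measured 24 h after dosing in primary human bronchial epithelial cultures, EGFR was read by ELISA; gain of signal over DMSO control defined activity.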

With `[Cd+2].[Cl-].[Cl-]`, the AC50 is 13.1 µM (active) in [1]; 12.4 µM (active) in assay [2]; 1.46 µM (active) in [3]; 1.19 µM (active) in assay [4]; 1.25 µM (active) in assay [5]; 2.71 µM (active) in assay [6]. The half-maximal activity concentration (AC50) in [7] is 8.98 µM (active); in [8], 4.14 µM (active); in assay [9], 9.84 µM (active); in assay [12], 0.728 µM (active); in assay [13], 33.6 µM (active) and 36.8 µM (active); in assay [14], 1.42 µM (active) and 465 nM (active). Also, the AC50 in assay [15] is 10 µM (active) and 7.2 µM (active); in assay [16], 34.5 µM (active) and 29.9 µM (active); in assay [17], 26.8 µM (active); in assay [19], 28.9 µM (active) and 31.5 µM (active); in assay [20] it was 0.0538 µM (active); in assay [21], 31.6 µM (active) and 12.3 µM (active). The call in [10], in assay [11], in [17], in assay [18] and in [20] was inactive.
